Laboratory results: PubChem BioAssay AID1159580 (chemical genetic matrix, 2015)
“And” between values parts separate entries of the source, which are not always exact repeats. Equal entries are not always repeated. The campaign covered roughly 5,500 compounds. About 2,000 (36%) were called active. Another 18% or so got no clear call; they are omitted. No stated cut-off is given here; in the data, active means normalized growth mostly below about 0.91 (no sharp cut-off); inconclusive means no clear call, values can overlap the other calls; inactive means mostly above about 0.92. The list shows a part of the results.

Assay: chemical genetic growth profiling, strain panel (AID 1159580);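 further: tested at 20 µM; growth read once vehicle control cultures reached saturation at 30 °C; 1 = growth at the plate median or of vehicle wells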
Settings: S. cerevisiae deletion strains, growth OD

Measured: normalized growth

Cc1ncc([N+](=O)[O-])n1CCO
inactive: locus YAL013W, strain DEP1, stronger effect = lower value 0.989 | locus YAL021C, strain ccr4, stronger effect = lower value 0.983 | locus YAL026C, strain drs2, stronger effect = lower value 1 | locus YAL030W, strain snc1, stronger effect = lower value 0.971 | locus YBL061C, strain skt5, stronger effect = lower value 0.98 | locus YBR009C, strain hhf1, stronger effect = lower value 1.01 | locus YBR021W, strain FUR4, stronger effect = lower value 0.998 | locus YBR023C, strain chs3, stronger effect = lower value 0.976 | locus YBR171W, strain sec66, stronger effect = lower value 0.982 | locus YBR229C, strain ROT2, stronger effect = lower value 0.944 | locus YBR231C, strain swc5, stronger effect = lower value 0.999 | locus YBR279W, strain paf1, stronger effect = lower value 0.975 | locus YCL011C, strain gbp2, stronger effect = lower value 0.945 | locus YCL016C, strain dcc1, stronger effect = lower value 0.968 | locus YCL029C, strain bik1, stronger effect = lower value 0.986 | locus YCL061C, strain MRC1, stronger effect = lower value 0.992 | locus YCL069W, strain vba3, stronger effect = lower value 0.985 | locus YCR088W, strain abp1, stronger effect = lower value 0.974 | locus YDL005C, strain med2, stronger effect = lower value 0.968 | locus YDL035C, strain GPR1, stronger effect = lower value 0.967 | locus YDL040C, strain nat1, stronger effect = lower value 0.98 | locus YDL074C, strain BRE1, stronger effect = lower value 1.02 | locus YDL101C, strain DUN1, stronger effect = lower value 0.977 | locus YDL134C, strain PPH21, stronger effect = lower value 0.978 | locus YDL185W, strain tfp1, stronger effect = lower value 0.983 | locus YDL192W, strain arf1, stronger effect = lower value 0.978 | locus YDR001C, strain nth1, stronger effect = lower value 0.965 | locus YDR069C, strain doa4, stronger effect = lower value 0.981 | locus YDR101C, strain arx1, stronger effect = lower value 1.01 | locus YDR137W, strain rgp1, stronger effect = lower value 0.967 | locus YDR150W, strain NUM1, stronger effect = lower value 0.956 | locus YDR159W, strain sac3, stronger effect = lower value 1.02 | locus YDR162C, strain NBP2, stronger effect = lower value 0.968 | locus YDR195W, strain ref2 0.982 | locus YDR297W, strain sur2, stronger effect = lower value 0.974 | locus YDR318W, strain mcm21, stronger effect = lower value 0.999 | locus YDR334W, strain swr1, stronger effect = lower value 0.941 | locus YDR335W, strain msn5, stronger effect = lower value 0.971 | locus YDR388W, stronger effect = lower value 0.997 | locus YDR392W, strain spt3, stronger effect = lower value 0.956 | locus YDR502C, strain sam2, stronger effect = lower value 0.98 | locus YEL003W, strain gim4, stronger effect = lower value 0.989 | locus YEL037C, strain rad23, stronger effect = lower value 0.976 | locus YEL061C, strain CIN8 (second series), stronger effect = lower value 0.975 | locus YEL061C, strain CIN8, stronger effect = lower value 0.979 | locus YER015W, strain faa2, stronger effect = lower value 0.982 | locus YER016W, strain bim1, stronger effect = lower value 0.984 | locus YER110C, stronger effect = lower value 0.965 | locus YER111C, strain swi4, stronger effect = lower value 0.981 | locus YER155C, strain BEM2 (second series), stronger effect = lower value 1.03 | locus YER155C, strain BEM2, stronger effect = lower value 1.01 | locus YER167W, strain BCK2, stronger effect = lower value 0.988 | locus YFR010W, strain ubp6, stronger effect = lower value 0.981 | locus YGL078C, strain dbp3, stronger effect = lower value 0.973 | locus YGL086W, strain mad1, stronger effect = lower value 0.982 | locus YGL167C, strain pmr1, stronger effect = lower value 0.984 | locus YGL173C, strain kem1, stronger effect = lower value 0.981 | locus YGL227W, strain vid30, stronger effect = lower value 0.981 | locus YGL240W, strain doc1, stronger effect = lower value 0.993 | locus YGL248W, strain PDE1, stronger effect = lower value 0.976 | locus YGL253W, strain hxk2, stronger effect = lower value 0.977 | locus YGR078C, strain PAC10, stronger effect = lower value 0.98 | locus YGR135W, strain pre9, stronger effect = lower value 0.991 | locus YGR229C, strain SMI1, stronger effect = lower value 0.998 | locus YGR252W, strain gcn5, stronger effect = lower value 0.904 | locus YHR013C, strain ard1, stronger effect = lower value 0.948 | locus YHR027C, strain rpn1, stronger effect = lower value 0.962 | locus YHR030C, strain SLT2, stronger effect = lower value 0.985 and 1.07 | locus YHR079C, strain IRE1 (second series), stronger effect = lower value 1.01 | locus YHR079C, strain IRE1, stronger effect = lower value 1.05 | locus YHR094C, strain hxt1, stronger effect = lower value 0.99 | locus YHR129C, strain ARP1, stronger effect = lower value 0.994 | locus YHR142W, strain chs7, stronger effect = lower value 0.933 | locus YHR200W, strain rpn10, stronger effect = lower value 0.997 | locus YIL066C, strain RNR3, stronger effect = lower value 0.97 | locus YIL073C, strain SPO22, stronger effect = lower value 1.01 | locus YIL125W, strain kgd1, stronger effect = lower value 0.989 | locus YIR030C, strain dcg1, stronger effect = lower value 0.983 | locus YJL092W, strain hpr5, stronger effect = lower value 0.985 | locus YJL095W, strain BCK1 (second series), stronger effect = lower value 0.98 | locus YJL095W, strain BCK1, stronger effect = lower value 1.02 and 1.04 | locus YJL115W, strain asf1, stronger effect = lower value 0.958 | locus YJL129C, strain trk1, stronger effect = lower value 0.968 | locus YJL134W, strain LCB3, stronger effect = lower value 0.978 | locus YJL154C, strain vps35, stronger effect = lower value 0.963 | locus YJL164C, strain tpk1, stronger effect = lower value 0.996 | locus YJL166W, strain qcr8, stronger effect = lower value 0.96 | locus YJL168C, strain set2, stronger effect = lower value 0.993 | locus YJL187C, strain SWE1 (second series), stronger effect = lower value 0.985 | locus YJL187C, strain SWE1, stronger effect = lower value 0.981 | locus YJR043C, strain POL32, stronger effect = lower value 1.02 | locus YJR066W, strain TOR1, stronger effect = lower value 1.01
